Bioassay records (PubChem BioAssay)
This is a sample that favours compounds with a hit; in the whole collection about 4.1% have one here.
DAX1 inh-1: DAX1 (NR0B1) inhibitors, primary screen, cell-based, HEK293, Gal4-DAX1, luciferase luminescence; Nuclear receptor subfamily 0 group B member 1 (Homo sapiens), P51843; HEK293 Gal4-DAX1 luciferase reporter; inhibition, % at 6.75 µM; hit rate 0.99% among 340,000;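 active = inhibition above the mean over all tested compounds plus 3 SD, cut at about 4.2% in these data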;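 note: 0% = DAX1-transfected cells with DMSO and 100% = empty-vector control cells with DMSO; inhibition shows as a rise in luminescence from relieved DAX1 repression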
Target sequence (P51843 207-470 limits assumed): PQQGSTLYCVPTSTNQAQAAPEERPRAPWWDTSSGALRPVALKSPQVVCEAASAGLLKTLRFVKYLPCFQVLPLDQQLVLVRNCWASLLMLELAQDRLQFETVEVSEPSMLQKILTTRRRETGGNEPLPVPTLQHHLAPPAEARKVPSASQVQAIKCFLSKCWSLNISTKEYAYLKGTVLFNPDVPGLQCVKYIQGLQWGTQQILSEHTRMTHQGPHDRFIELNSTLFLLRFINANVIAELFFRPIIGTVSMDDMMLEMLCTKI
hcDAF-12 act: H. contortus DAF-12 nuclear receptor activators, primary screen, cell-based, luminescence, HEK293, lit1-tk-luc reporter; HEK293 hcDAF-12 lit1-tk-luc reporter; 0% DMSO, 100% Δ7-dafachronic acid; activation, % at 6.8 µM; hit rate 1.4% among 370,000;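 active = activation above the mean of all tested compounds plus 3 SD, cut at about 5.5% in these data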;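 note: 100% = response to 3 µM Δ7-dafachronic acid high control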
hgDAF-12 ag: H. glycines DAF-12 receptor agonists, primary screen, cell-based, luminescence, HEK293, GAL4 fusion, UAS-luciferase; HEK293 GAL4-hgDAF12 UAS-luciferase reporter, agonist luminescence; normalized to butyrate control; activation, % at 6.8 µM; hit rate 1.8% among 370,000;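 active = activation above a cutoff set at the mean of all screened compounds plus 3 SD, cut at about 10% in these data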;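 note: 0% = DMSO wells and 100% = sodium butyrate wells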
ssDAF-12 act: S. stercoralis DAF-12 nuclear receptor activators, primary screen, cell-based, luminescence, HEK293, GRIP1 co-expression, lit1-tk-luc; HEK293 ssDAF-12/GRIP1 lit1-tk-luc reporter; % of 3 µM dafachronic acid response; activation, % at 6.8 µM; hit rate 1% among 370,000;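 active = activation above the mean over all tested compounds plus 3 SD, cut at about 0.9% in these data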;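 note: 0% = DMSO-only wells and 100% = 3 µM delta7-dafachronic acid wells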
DAX1 inh-2: DAX1 (NR0B1) inhibitors on StAR promoter, primary screen, cell-based, luminescence, SF-1 (NR5A1), full-length DAX-1 | AID 652010, 2013 | inhibition, % at 6.8 µM | HEK293T StAR-luciferase reporter, SF-1/DAX-1 repression relief | hit rate 1.1% among 370,000;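 active = inhibition above the mean over all tested compounds plus 3 SD, cut at about 3.6% in these data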;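 note: 0% = DAX-1 cells with DMSO and 100% = cells lacking DAX-1 with DMSO; higher inhibition means more luminescence from relief of DAX-1 repression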
Numbers without * were called inactive; x = no result shown.

SMILES	DAX1 inh-1	hcDAF-12 act	hgDAF-12 ag	ssDAF-12 act	DAX1 inh-2
Cc1ccc(NC(=O)C2CCCN2S(=O)(=O)c2cccnc2)c(C)c1 (stereo unspecified)	x	-2	1	0	0
CCc1nnc(NC(=O)CCC(=O)Nc2ccccc2)s1	1	1	0	-1	1
Cc1cccc(NC(=O)Nc2ccc3c(c2)CCC3)c1	1	1	6	-1	4.1*
CC(C)(C)NC(=S)NNC(=O)c1ccc2ncccc2c1	2	4	11*	0	3.8*
CC(NC(=O)C12CC3CC(CC(C3)C1)C2)C(=O)NN=Cc1ccc([N+](=O)[O-])o1 (stereo unspecified)	-1	1	-7	1.6*	-3
CCOc1ccc(/C=N/O)cc1	0	1	3	-1	-1
O=C(NCCc1c[nH]c2ccccc12)C(=O)NCC1OCCCN1S(=O)(=O)c1cccs1 (stereo unspecified)	0	0	-1	2.2*	-1
O=C(Nc1ccc(Oc2ccccc2)cc1)C1CCN(c2nnc(-n3cccc3)s2)CC1	x	-2	4	-2	-1
O=C(CSc1nnc(-c2cccnc2)n1-c1ccc(Cl)cc1)Nc1ccc(S(=O)(=O)Nc2nccs2)cc1	x	-2	-3	-2	0
CCOC(=O)C1(Cc2ccccc2)CCN(Cc2ccccc2[N+](=O)[O-])CC1	x	0	-1	-2	-1
COc1ccc(CSc2nnc3[nH]c(=O)cc(N)n23)cc1	-1	3	1	3.7*	0
O=S(=O)(c1ccc(F)cc1)N1CCN=C1SCc1cccnc1	7.1*	-1	1	-1	1
N#CCn1cnc2c(oc3ccccc32)c1=O	0	x	x	x	x
CC(=O)Nc1ccc(S(=O)(=O)NCC(=O)OCC(=O)N2CCc3ccccc32)cc1	0	5	-1	0.9*	1
COc1cc2c(cc1OC)C(c1ccccc1N)=NCC2	x	0	-5	-1	0
COCCNC[C@@]12CO[C@H](c3ccc(Cl)cc3)N1[C@@H](c1ccc(Cl)cc1)SC2	x	1	0	-2	x
Cc1ccc2nc(C(C)(C)C)c(Cc3ccsc3)n2c1	x	1	-1	0	-1
Cc1ccc(S(=O)(=O)C2(C(=O)Nc3ccc(C(C)C)cc3)CC2)cc1	-2	-1	8	1.0*	0
COc1cccc(OCc2cc(C(=O)NC3CCOCC3)no2)c1	1	3	7	-1	3
C=CCOc1ccc(CNc2ccc(NC(=O)CCC)cc2)cc1OCC	4.5*	-2	3	-2	-1
N#Cc1cccn1-c1nccc(-c2cccs2)n1	1	3	8	1.7*	0
CC(=O)NCCc1ccc(C(=O)CSc2nnc(C3CC3)n2C2CC2)cc1	1	3	2	-1	4.5*
C/C(=N\OC(=O)NC(C)C)c1sc(-c2ccc(Cl)cc2)nc1C	0	1	5	-1	1
